Experimental findings from PubChem BioAssay AID2734 (National Center for Advancing Translational Sciences (NCATS), 2010) are described below.

Structures are written as SMILES. Inconclusive results are not listed. Calls of active or inactive are those of the source. Calls follow the shape of the dose curve; as a rule, active = well fitted inhibition curve with a large enough effect; inconclusive = small, poorly fitted or top-dose-only effect, or effect the other way; inactive = no such curve, though single readings can be large or run the other way.

The nature of this assay: High Content Assay for Compounds that inhibit the Assembly of the Perinucleolar Compartment: DNA Intercalation/PicoGreen Displacement Assay. As to conditions: fluorescence (intercalation counter-screen); series mostly up to 57.1 µM. The text has this: High Content Assay for Compounds that inhibit the Assembly of the Perinucleolar Compartment
NIH Chemical Genomics Center [NCGC]
NIH Molecular Libraries Probe Centers Network [MLPCN]
Assay Submitter (PI): Sui Huang, Northwestern University, Feinberg School of Medicine, Cell and Molecular Biology, Chicago, Illinois.
The perinucleolar compartment (PNC) is a non-membrane-bound nuclear subdomain that is associated with but structurally distinct from the nucleolus. The PNC is a heritable trait, in which the number of PNCs per cell in daughter cells often mimics that of their mother cells. The PNC is heterogeneous in shape, is stable through interphase, disassembles during mitosis, and reassembles in early G1. […]
Therefore, we conducted a DNA intercalation/displacement assay on the lead candidates in order to exclude compounds with this mechanism of action. […] Compounds which displace the dye will decrease fluorescence intensity and were considered DNA intercalators/displacers. In order to rule out potential fluorescence artifacts, a measurement of compound plus DNA only was also calculated. […]
4. A baseline signal was measured using an Envision PMT based plate reader using a 488 nm excitation filter and a 520 nm emission filter. […]
6. Plates were incubated at 37 C for 10 minutes prior to being read on the envision plate reader. […]

Consider `CCC(=NCc1cc(OC)cc(OC)c1)c1c(O)n(C)c(=O)n(C)c1=O`, for which the compound was classed as inactive.

Take `Cc1c2ccncc2c(C)c2c1[nH]c1ccccc12`: the compound was classed as inactive.
